Assay results published in PubChem BioAssay (NCATS).
Inconclusive results are not listed. Entries that show only a call come without a potency. Active and inactive are the calls of the source. The call rests on the fitted dose curve; in most records, active means well fitted inhibition curve with a large enough effect; inconclusive means small, poorly fitted or top-dose-only effect; inactive means flat fitted curve, though single readings scatter.

Each molecule was assayed on SC27B (assay: qHTS profiling for inhibitors of Plasmodium falciparum proliferation (AID 504749; further: nearly all actives have a fitted effect of over 60% in size)). Details: P. falciparum in erythrocytes, SYBR Green DNA, 72 h; series mostly up to 28.7 µM.
Outline: (§1)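 Three-day growth assay of blood-stage parasites in erythrocytes (0.3% parasitemia, 2.5% hematocrit) at 37 C, 5% CO2, quantified by SYBR Green DNA staining after overnight detergent lysis.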

Row | Compound | Potency
1 | CC(=O)Nc1ccccc1 | inactive
2 | O=C(/C=C/c1ccccc1)OCc1ccccc1 | inactive
3 | c1ccc2[nH]ccc2c1 | inactive
4 | NC(N)=NS(=O)(=O)c1ccc(N)cc1 | inactive
5 | Cc1ccc(S(=O)(=O)NC(=O)NC2CCCCC2)cc1 | inactive
6 | C[C@H]1COc2c(C3(N)CC3)c(F)cc3c(=O)c(C(=O)O)cn1c23 | inactive
7 | Cc1c(NC(C)C)c(=O)n(-c2ccccc2)n1C | inactive
8 | CCCCCC(N)=O | inactive
9 | Cn1c(=O)c2c(ncn2CCO)n(C)c1=O | inactive
10 | CC(C)c1cc2c(cc1S(=O)(=O)O)[C@@]1(C)CCC[C@@](C)(C(=O)O)[C@@H]1CC2 | inactive
11 | O=C(NCCCN1CCOCC1)c1ccc(Cl)cc1 | inactive
12 | COc1ccccc1OC(=O)Oc1ccccc1OC | inactive
13 | OCc1ccc(Cl)cc1Cl | inactive
14 | CC(=O)Nc1cccc(O)c1 | inactive
15 | FC(F)(F)C(Cl)Br (centres undefined) | inactive
16 | Cc1c(N(C)C)c(=O)n(-c2ccccc2)n1C | inactive
17 | COC(=O)c1cccnc1 | inactive
18 | CCN(CC)CC1CCCCN1CC(=O)N1c2ccccc2C(=O)Nc2cccnc21 (centres undefined) | inactive
19 | Cc1cccc(Nc2ccccc2C(=O)O)c1C | inactive

Row | Compound | Potency
20 | COc1ccccc1Oc1c(NS(=O)(=O)c2ccc(C(C)(C)C)cc2)nc(-c2ncccn2)nc1OCCO | inactive
21 | CCc1nnc(NS(=O)(=O)c2ccc(N)cc2)s1 | inactive
22 | Cc1c(C(=O)NCCO)[n+](=O)c2ccccc2n1[O-] | inactive
23 | O=C1c2cccc(O)c2C(=O)c2c(O)cccc21 | inactive
24 | CCCCCCCC(=O)OCC(COC(=O)CCCCCCC)OC(=O)CCCCCCC | inactive
25 | NNC(=O)CP(=O)(c1ccccc1)c1ccccc1 | inactive
26 | Nc1ncnc2c1ncn2[C@@H]1O[C@H](COP(=O)(O)O)[C@@H](O)[C@H]1O | inactive
27 | CC1CCc2cc(F)cc3c(=O)c(C(=O)O)cn1c23 (centres undefined) | inactive
28 | O=C(O)c1cc(=O)c2ccccc2o1 | inactive
29 | C=CCSCC1Nc2cc(Cl)c(S(N)(=O)=O)cc2S(=O)(=O)N1 (centres undefined) | inactive
30 | O=C(O)Cc1ccc(CCNS(=O)(=O)c2ccc(Cl)cc2)cc1 | inactive
31 | CC[N+](CC)(CC(=O)Nc1c(C)cccc1C)Cc1ccccc1 | inactive
32 | O=c1[nH]c(=O)c2ccccc2o1 | inactive
33 | O=C(O)c1ccccc1OP(=O)(O)O | inactive
34 | O=S1(=O)OC(c2ccc(O)cc2)(c2ccc(O)cc2)c2ccccc21 | inactive
35 | COc1ccc(C(=O)N2CCN(CC(=O)N3CCOCC3)CC2)cc1 | inactive
36 | OCC(O)CS (centres undefined) | inactive
37 | CN1CCN(C(=O)C2CCCCC2)CC1 | inactive

These molecules were tested on TAB109 in the same assay as above. Details: P. falciparum in erythrocytes, SYBR Green DNA, 72 h; series mostly up to 28.7 µM.
Outline: as §1

Row | Compound | Potency
38 | CC(=O)Nc1ccccc1 | inactive
39 | O=C(/C=C/c1ccccc1)OCc1ccccc1 | inactive
40 | c1ccc2[nH]ccc2c1 | inactive
41 | NC(N)=NS(=O)(=O)c1ccc(N)cc1 | inactive
42 | Cc1ccc(S(=O)(=O)NC(=O)NC2CCCCC2)cc1 | inactive
43 | C[C@H]1COc2c(C3(N)CC3)c(F)cc3c(=O)c(C(=O)O)cn1c23 | inactive
44 | Cc1c(NC(C)C)c(=O)n(-c2ccccc2)n1C | inactive
45 | CCCCCC(N)=O | inactive
46 | Cn1c(=O)c2c(ncn2CCO)n(C)c1=O | inactive
47 | CC(C)c1cc2c(cc1S(=O)(=O)O)[C@@]1(C)CCC[C@@](C)(C(=O)O)[C@@H]1CC2 | inactive
48 | O=C(NCCCN1CCOCC1)c1ccc(Cl)cc1 | inactive
49 | COc1ccccc1OC(=O)Oc1ccccc1OC | inactive
50 | OCc1ccc(Cl)cc1Cl | inactive
51 | CC(=O)Nc1cccc(O)c1 | inactive
52 | FC(F)(F)C(Cl)Br (centres undefined) | inactive
53 | Cc1c(N(C)C)c(=O)n(-c2ccccc2)n1C | inactive
54 | COC(=O)c1cccnc1 | inactive
55 | CCN(CC)CC1CCCCN1CC(=O)N1c2ccccc2C(=O)Nc2cccnc21 (centres undefined) | inactive
56 | Cc1cccc(Nc2ccccc2C(=O)O)c1C | inactive

Row | Compound | Potency
57 | COc1ccccc1Oc1c(NS(=O)(=O)c2ccc(C(C)(C)C)cc2)nc(-c2ncccn2)nc1OCCO | inactive
58 | CCc1nnc(NS(=O)(=O)c2ccc(N)cc2)s1 | inactive
59 | Cc1c(C(=O)NCCO)[n+](=O)c2ccccc2n1[O-] | inactive
60 | O=C1c2cccc(O)c2C(=O)c2c(O)cccc21 | inactive
61 | CCCCCCCC(=O)OCC(COC(=O)CCCCCCC)OC(=O)CCCCCCC | inactive
62 | NNC(=O)CP(=O)(c1ccccc1)c1ccccc1 | inactive
63 | Nc1ncnc2c1ncn2[C@@H]1O[C@H](COP(=O)(O)O)[C@@H](O)[C@H]1O | inactive
64 | CC1CCc2cc(F)cc3c(=O)c(C(=O)O)cn1c23 (centres undefined) | inactive
65 | O=C(O)c1cc(=O)c2ccccc2o1 | inactive
66 | C=CCSCC1Nc2cc(Cl)c(S(N)(=O)=O)cc2S(=O)(=O)N1 (centres undefined) | inactive
67 | O=C(O)Cc1ccc(CCNS(=O)(=O)c2ccc(Cl)cc2)cc1 | inactive
68 | CC[N+](CC)(CC(=O)Nc1c(C)cccc1C)Cc1ccccc1 | inactive
69 | O=c1[nH]c(=O)c2ccccc2o1 | inactive
70 | O=C(O)c1ccccc1OP(=O)(O)O | inactive
71 | O=S1(=O)OC(c2ccc(O)cc2)(c2ccc(O)cc2)c2ccccc21 | inactive
72 | COc1ccc(C(=O)N2CCN(CC(=O)N3CCOCC3)CC2)cc1 | inactive
73 | OCC(O)CS (centres undefined) | inactive
74 | CN1CCN(C(=O)C2CCCCC2)CC1 | inactive
